Several values for one entry are separate records, joined by “and”; a condition that tells them apart may be missing. Identical values can stand only once. This is part of a sample that, as a whole, favours compounds with a hit. Of some 83,000 tested, about 20% had one in any assay.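 For each line, cells grew in 96-well plates with the test compound present at a single concentration for 48 hours.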 Activity calls are given as the source filed them. Rule for the calls: active = growth percent below 10; inactive = the rest.
The compounds below were run on MDA-MB-468 breast (assay: NCI-60 one-dose screen, 48 h (100 = growth as untreated, 0 = no growth, -100 = all killed)). Details: 10 µM unless noted.

Row | Structure (SMILES) | growth
1 | CC1NC(C)c2ccc3ccccc3c2O1 (stereo not drawn) | 109% (inactive)
2 | Fc1ccccc1Nc1ccc2nnc(-c3ccncc3)n2n1 | 105% (inactive)
3 | O=C(CCc1nnc2sc(-c3cc(O)c(O)c(O)c3)nn12)c1nc2ccccc2[nH]1 | 86.8% (inactive)
4 | C/C(=C\CCc1ccsc1)CC/C=C(\C)CCCN1CCSCC1 | 50.1% (inactive)
5 | Cc1ccc(C(=O)/C(=C/c2ccc([N+](=O)[O-])cc2)S(=O)Cc2ccccc2)cc1 (stereo not drawn) | -54.1% (active)
6 | CCOc1ccc(Nc2c3ccccc3nc3ccccc23)cc1 | 102% (inactive) and -9.77% (active)
7 | C=C(CN1CC=CCC1)[C@@H]1CC[C@]2(CO)CC[C@]3(C)[C@H](CC[C@@H]4[C@@]5(C)CC[C@H](O)C(C)(C)[C@@H]5CC[C@]43C)[C@@H]12 | 89.2% (inactive)
8 | CN1CCN(c2ccc(Nc3ncc4[nH]c(=O)n(Cc5ccccc5N)c4n3)cc2)CC1 | 111% (inactive)
9 | O=C1/C(=C/c2ccc(C(F)(F)F)cc2)COc2ccc(O)cc21 | 100% (inactive)
10 | Clc1nc(-c2cccnc2)nc2sc3c(c12)CCCCCC3 | 95.1% (inactive)
11 | O=C(O)c1ccc(-c2nn(-c3ccc(C(=O)O)cc3)cc2/C=N/Nc2c(F)c(F)cc(F)c2F)cc1 | 117% (inactive)
12 | OC(c1cc2cc(Br)ccc2c2cc(Br)ccc12)C1CCCCN1 (stereo not drawn) | -83.1% (active)
13 | CN(C)[C@@H]1C(=O)C(C(N)=O)=C(O)[C@@]2(O)C(=O)C3=C(O)c4c(O)cc(CN5CCc6ccccc6C5)c(Cl)c4C[C@H]3C[C@@H]12 | -46.8% (active)

Source: PubChem BioAssay (NCI)
